# SMN2 splice up: SMN2 splice variant enhancement; HEK293 SMN2-luciferase splicing reporter, luminescence, 30-36 h; Potency, µM (highest dose often 46.1 µM), without a hit: at the top dose activity change, positive = activation, actives largely listed as activators; 2.8% of 210,000 active; AID 1458; also: % of control where 0% means no effect; nearly all actives have a fitted effect of over 55% in size
#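 HEK293 cells carry an SMN2 minigene-luciferase reporter in which exon 7 inclusion puts luciferase in frame. Cells were seeded at 2000 cells/well, attached for 10-12 hours, then exposed to compounds for 30-36 hours at 37C before ONE-Glo luminescence.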
# FLuc modulator: inhibits or activates purified firefly luciferase, miR-21 counter-screen; purified FLuc, Km substrates, luminescence inhibition; P08659; 6.9% of 360,000 active; Potency, µM (highest dose often 57.5 µM), without a hit: at the top dose activity change, negative = inhibition, hits mostly inhibitors;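 also: plate controls were vehicle for no effect and reference inhibitor for full effect; nearly all actives have a fitted effect of over 55% in size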
# Target sequence (P08659 whole entry, looked up): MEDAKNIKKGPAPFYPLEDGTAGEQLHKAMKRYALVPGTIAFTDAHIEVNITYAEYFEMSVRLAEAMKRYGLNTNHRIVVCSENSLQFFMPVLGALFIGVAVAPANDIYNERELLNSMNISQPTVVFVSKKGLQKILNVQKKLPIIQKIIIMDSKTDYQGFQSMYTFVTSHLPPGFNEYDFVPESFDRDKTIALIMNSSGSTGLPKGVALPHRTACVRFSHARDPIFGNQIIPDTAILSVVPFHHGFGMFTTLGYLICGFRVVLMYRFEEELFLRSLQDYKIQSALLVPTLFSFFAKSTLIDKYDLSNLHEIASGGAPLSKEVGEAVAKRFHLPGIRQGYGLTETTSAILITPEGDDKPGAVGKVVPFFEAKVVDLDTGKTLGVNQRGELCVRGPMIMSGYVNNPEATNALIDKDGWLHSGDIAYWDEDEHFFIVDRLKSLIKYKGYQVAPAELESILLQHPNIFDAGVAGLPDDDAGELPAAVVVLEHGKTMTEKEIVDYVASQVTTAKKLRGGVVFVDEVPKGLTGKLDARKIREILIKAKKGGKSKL
#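 Purified P. pyralis luciferase (10nM final) with 10uM D-luciferin and 10uM ATP (Km levels) in 50mM Tris acetate pH 7.5, 10mM Mg acetate, 0.01% Tween-20, 0.05% BSA; qHTS 6-point titration, ~60 µM downward; luminescence read.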
# Luc counter: blocks Kinase-Glo luciferase, a counter-screen artifact; Q27757; Kinase-Glo luciferase, ATP luminescence, 8 min; Potency, µM (series often up to 38.3 µM), for inactives: at the highest dose activity change, negative = inhibition, usual class: inhibitors; 0.28% of 200,000 active; AID 1379; also: % is scaled to controls: 0 for no effect and ±100 for the full control effect; nearly all actives have a fitted effect of over 60% in size
#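 Recombinant Kinase-Glo luciferase, 10 uM ATP (linear range), luciferin; imidazole pH 7.2 / KCl / MgCl2 / Tween / BSA buffer; 8 min RT; luminescence.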
# Rab9 prom act: Rab9 promoter activation; Huh7 Rab9 promoter-luciferase reporter, luminescence, 24 h; Potency, µM (series often up to 9.22 µM), for inactives: at the highest dose activation, negative = inhibition, hits mostly activators; 2.8% of 320,000 active; also: % of control where 0% means no effect; nearly all actives have a fitted effect of over 60% in size
#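 Promoter activation is measured as luciferase luminescence in Huh7 cells stably transfected with a Rab9 promoter–luciferase construct, following 24 h compound exposure at 37 °C and 10 min reagent incubation at ambient temperature.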
# NPC1 prom act: NPC1 promoter activation; Huh7 NPC1 promoter luciferase reporter, 24 h; Potency, µM (doses to about 9.22 µM), for inactives: top-dose activation, hits mostly activators; 2.4% of 320,000 active; AID 485313; also: % of control where 0% means no effect; nearly all actives have a fitted effect of over 60% in size
#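 Stably transfected Huh7 (NPC1 promoter→luciferase), 1500 cells/well in Opti-MEM + 10% FBS, 2 h settle, then compound 24 h at 37 °C. Luminescence after 10 min with Amplite reagent.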
# ELG1 genotox: genotoxicity induction in ELG1-luciferase HEK293T cells | Potency, µM (top dose mostly 46 µM), inactives show at the top dose activity change, positive = activation, usual class: activators | AID 504466 | HEK293T ELG1-luciferase reporter, luminescence, 16 h | 1.3% of 330,000 active; also: % of control where 0% means no effect; nearly all actives have a fitted effect of over 60% in size
#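 Screening used a luciferase reporter fused to human ELG1 in HEK293T cells. Luminescence was read on a CCD plate imager after 16 hr exposure and 30 min ONE-Glo incubation.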
# * marks the source's active call; other numbers are inactive results; ? = inconclusive; · = no result given; ! = not confirmed by another sample; [ ] = another dose, or the depositor's remark. In the library only some 7.5% were active in any assay of this set; here they are far more common. Calls follow the shape of the dose curve; as a rule, active = well fitted curve in the direction sought with a large enough effect; inconclusive = small, poorly fitted or top-dose-only effect, or another doubt; inactive = no such curve, though single readings can be large; an effect the other way counts as inactive or inconclusive. Potency is read from the fitted curve at half-maximal effect.
SMILES,SMN2 splice up,FLuc modulator,Luc counter,Rab9 prom act,NPC1 prom act,ELG1 genotox
C/C(=N\NC(=O)c1cccs1)c1ccc2ccccc2c1,·,-16%,·,?,?,9%
COC(=O)Cc1ccc(NC(=O)C(c2ccccc2)c2ccccc2)cc1,0%,2%,1%,1%,-1%,0%
COC(=O)[C@@H](Cc1c[nH]c2ccccc12)NC(=O)c1cc(=O)[nH]c2ccccc12,·,0%,·,2%,-1%,-4%
Cc1cc(NC(=O)c2cccnc2Cl)ccc1NC(=O)c1cc2ccccc2o1,·,-6%,·,-5%,-4%,-21%
Cn1c(/C=C/c2ccc(Cl)cc2)nc2ccccc2c1=O,·,3.8µM*,·,2.8µM*,4µM*,?
O=C(NNC(=S)Nc1ccc(F)cc1)c1cccc([N+](=O)[O-])c1,·,-9%,·,0%,1%,2%
O=C(N=Nc1c(O)[nH]c2ccccc12)c1cc(-c2ccc(F)cc2)n[nH]1,19%,0%,1%,-5%,-2%,-3%
O=C(Nc1ccc(F)cc1)Nc1cccnc1,·,17µM*,·,4%,10%,1%
Cc1ccc(C(=O)N2CCN(c3ccc(F)cc3)CC2)cc1NC(=O)c1nsc2ccccc12,·,-4%,·,·,·,·
CCC(C)Nc1nc(-c2c[nH]c3ccccc23)cs1 (stereo not given),·,13µM*,·,22%,16%,13%
O=C(NCc1ccccc1Cl)c1cc2c(s1)-c1ccc(Cl)cc1SC2,-2%,-11%,·,·,·,·
CCn1c(CNC(=O)c2ccc(OC)cc2)nnc1SCC(=O)Nc1ccc(C)cc1,3%,-17%,·,·,·,·
CC(=O)N/N=C\c1ccccc1OC/C=C/c1ccccc1,·,-17%,·,27%,?,16µM*
CC(/C=N/Nc1nc2ccccc2[nH]1)=C\c1ccccc1,2.5µM*,0.67µM*,0%,0.4µM*,0.5µM*,0.82µM*
Cc1cccc(NC(=O)CSc2nc3c(oc4ccccc43)c(=O)n2Cc2ccco2)c1,-6%,-5%,·,·,·,·
Cc1cc(C)cc(NC(=O)c2sc3nc(C)cc(C)c3c2N)c1,·,9.5µM*,·,3.2µM*,1.8µM*,?
CC1(C(=O)OCC(=O)Nc2nc(-c3ccc(F)c(F)c3)cs2)CC1(Cl)Cl (stereo not given),·,-14%,·,13%,9%,-33%
CCCC(=O)Nc1nc(-c2ccc3c(c2)OCCO3)cs1,8.9µM*,6µM*,2%,3.2µM*,1.8µM*,2.6µM*
CCCCSc1nnc2n(-c3cccc(C)c3)c(=O)c3c4c(sc3n12)CCCC4,9%,-5%,·,·,·,·
CCn1cc(CN2CCC(Oc3ccc(C(=O)N4CCCCC4)cc3)CC2)cn1,·,1%,·,-2%,8%,-2%
Cc1cccc(Nc2nn3c(=O)c4ccccc4nc3s2)c1,7.9µM*,?,-1%,?,4µM*,9%
Cc1ccc2c(c1)sc(-c1ccc(N(C)C)cc1)[n+]2C,·,12µM*,·,-39%,-31%,2%
O=C(NCc1ccccc1)c1ccc(CSc2nc3cccnc3n2Cc2cccc(F)c2)cc1,·,-4%,·,·,·,·
C=C1C(=O)OC2CC1C(OC(C)=O)CC(C)=CCCC(C)=CCC[C@@]2(C)O (stereo not given in full),-93%,·,-5%,·,·,·
O=C(O)c1ccc(/C=N/Nc2ccc(C(F)(F)F)cn2)cc1,13µM*,4.8µM*,-1%,?,0.4µM*,?
SMILES,SMN2 splice up,FLuc modulator,Luc counter,Rab9 prom act,NPC1 prom act,ELG1 genotox
O=C(COc1ccccc1F)NNC(=O)c1ccc2c(=O)n3c(nc2c1)CCC3,·,-3%,·,4%,-2%,7%
CC1=Nc2ccccc2/C1=C/c1c(N)n2c(S(=O)(=O)CC(C)C)nsc2nc1=O,-20%,17µM*,4%,-5%,2%,2%
COCCNC(=O)c1ccc2c(c1)NC(=O)C(CS(=O)(=O)Cc1ccc(F)cc1Cl)N2 (stereo not given),·,-1%,·,·,·,·
CCc1oc2ccccc2c1C(=O)c1cc(Br)c(O)c(Br)c1,-9%,15µM*!,13%,-5%,-1%,0%
Cc1nnc(SCc2cccc3ccccc23)s1,·,24µM*,·,?,?,?
O=C(Nc1ccc(Cl)cc1[N+](=O)[O-])c1ccc2c(c1)OCCO2,·,?,·,0.45µM*,0.56µM*,4.1µM*
CCc1ccc(NC(=O)CCCn2nc(C)c3c(C)n(-c4ccccc4)nc3c2=O)cc1,·,-6%,·,·,·,·
Oc1ccccc1CNc1cccc2cccnc12,·,17µM*,-2%,27%,2%,?
CC(=O)Oc1ccc(NC(=O)CSc2ccccc2)cc1,?,?,-2%,18%,28%,15µM*
COc1ccc(C2OC(=O)CC2C(=O)NCc2ccc(Cl)cc2)cc1OC (stereo not given),?,17µM*,1%,?,?,?
CC1=NN2C(=N)/C(=C\c3cc(C)n(-c4ccccc4)c3C)C(=O)N=C2S1,-34%,4.8µM*,10%,5%,11%,7%
CCCCC(=O)Nc1sc2c(c1C(N)=O)CCC2,?,21µM*,-3%,?,21%,?
COc1ccc2oc(=Nc3cccc(F)c3)c(C(N)=O)cc2c1,-5%,0%,1%,2%,-10%,2%
COc1ccc(/C=C2\N=C3CCCCCN3C2=O)cc1OC,26%,?,-2%,2%,14%,4%
COc1cc(/C=C(\C#N)c2nc3ccccc3[nH]2)cc(Cl)c1OCc1ccccc1Cl,8%,-3%,·,·,·,·
O=C(Nc1ccccc1)c1cc(-c2ccccc2Cl)no1,?,0.76µM*,-18%,23%,?,?
O=C(CCNC(=O)c1ccc(Cl)cc1)NCc1ccco1,·,·,·,·,·,-1%
COc1cc(/C=N/NC(=O)c2ccc3c(c2)OCCO3)cc(Cl)c1O,·,13µM*,·,2%,22%,10%
O=C(Nc1cc2c(cc1Br)OCCO2)c1ccco1,13µM*,24µM*,-8%,30%,23%,?
Cc1nc2cc(N=NC3=C(O)CCCC3=O)ccc2s1,?,13µM*,-18%,16%,10%,?
CCc1ccc(OCC(=O)Nc2cccc3nsnc23)cc1,-3%,17µM*,-2%,-6%,-2%,3%
Cc1cc(C(=O)N/N=C/c2c(C)[nH]n(-c3ccccc3)c2=O)n[nH]1,·,5.4µM*,·,-2%,0%,2%
CCCC(=O)c1cc2c(cc1NC(=O)c1cccs1)OCCO2,-3%,-7%,-3%,14%,-1%,2%
